According to PubChem BioAssay (EPA / NIEHS):
Records with an inconclusive call do not appear. The source made the active and inactive calls. Rule for the calls: active = hit-call score of the fitted dose curve at least 0.9, where 1 is the maximum; inconclusive = response in the unintended direction; inactive = score below 0.9.

biological target: Androgen receptor (Homo sapiens) (UniProt P10275); assay: ATG_AR_TRANS: Attagene TRANS-FACTORIAL HepG2 Assay for human Androgen Receptor (AR) (AID 2282973); conditions: HepG2 Attagene TRANS-FACTORIAL AR reporter transcription
How it was run: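 Readout is reporter transcript abundance, quantified by fluorescent RT-PCR products separated on capillary electrophoresis. Human HepG2 liver cells carried transiently transfected NR-Gal4 chimera plus GAL4-UAS reporter constructs and were dosed for 24 h; activity scored upward versus DMSO.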

Sequence of Androgen receptor (Homo sapiens) (P10275 whole entry, looked up, the tested form may be a part): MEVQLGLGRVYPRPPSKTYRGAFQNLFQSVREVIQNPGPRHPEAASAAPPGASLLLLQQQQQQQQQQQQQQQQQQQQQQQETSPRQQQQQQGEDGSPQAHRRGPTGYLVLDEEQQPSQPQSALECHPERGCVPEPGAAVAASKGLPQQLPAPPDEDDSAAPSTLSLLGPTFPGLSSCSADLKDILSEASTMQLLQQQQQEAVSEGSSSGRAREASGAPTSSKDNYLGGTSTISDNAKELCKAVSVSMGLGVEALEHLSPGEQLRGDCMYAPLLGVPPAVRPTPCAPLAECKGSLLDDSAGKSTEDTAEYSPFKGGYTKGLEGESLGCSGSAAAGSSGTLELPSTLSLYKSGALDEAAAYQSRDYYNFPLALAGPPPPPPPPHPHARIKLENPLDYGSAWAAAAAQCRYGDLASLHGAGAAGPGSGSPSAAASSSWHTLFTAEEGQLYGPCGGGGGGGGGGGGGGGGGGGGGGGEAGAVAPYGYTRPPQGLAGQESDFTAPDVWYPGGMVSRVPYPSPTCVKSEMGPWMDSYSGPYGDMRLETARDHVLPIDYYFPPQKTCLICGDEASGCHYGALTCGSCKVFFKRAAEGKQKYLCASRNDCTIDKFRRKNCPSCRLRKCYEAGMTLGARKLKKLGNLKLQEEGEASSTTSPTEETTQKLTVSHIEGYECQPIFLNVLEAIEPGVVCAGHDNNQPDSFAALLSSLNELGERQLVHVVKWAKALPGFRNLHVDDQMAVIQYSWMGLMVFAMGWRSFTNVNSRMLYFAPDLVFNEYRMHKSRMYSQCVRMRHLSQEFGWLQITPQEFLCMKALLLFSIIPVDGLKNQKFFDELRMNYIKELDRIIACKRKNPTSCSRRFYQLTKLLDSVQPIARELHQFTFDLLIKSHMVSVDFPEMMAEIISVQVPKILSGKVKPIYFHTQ

outcome, inactive:
CC(=O)C=O, O=C(Nc1ccccc1)c1cc([N+](=O)[O-])ccc1Cl, CC(CO)c1ccccc1 (stereo not given), C=C(C)[C@@H]1CCC2=CCC[C@@H](C)[C@]2(C)C1, CC1COCc2cc3c(cc21)C(C)(C)C(C)C3(C)C (stereo not given), NCC(F)(F)C(F)(F)C(F)(F)C(F)(F)C(F)(F)C(F)(F)F, CN(C)CCOc1ccc(/C(=C(/CCCl)c2ccccc2)c2ccccc2)cc1, O=[N+]([O-])c1cc(C(F)(F)F)ccc1Cl, CC(C)(C)c1ccc(OC2CCCCC2O)cc1 (stereo not given), Oc1ccc(Cl)cc1Cc1cc(Cl)ccc1O, COCc1c(C(C)C)nc(C(C)C)c(/C=C/[C@@H](O)C[C@@H](O)CC(=O)O)c1-c1ccc(F)cc1, CC(c1cc2ccccc2s1)N(O)C(N)=O (stereo not given), C=CCOCC(O)CCl (stereo not given), c1ccc2cc(Nc3ccc(Nc4ccc5ccccc5c4)cc3)ccc2c1, C=CC(=O)OCC(CO)(COCC(COC(=O)C=C)(COC(=O)C=C)COC(=O)C=C)COC(=O)C=C
